From PMC7862700, “An all-to-all approach to the identification of sequence-specific readers for epigenetic DNA modifications on cytosine”

Experiments:
Test in all cases: DAPPL (digital affinity profiling via proximity ligation, sequencing); 10 mM Tris-HCl pH 7.5, 50 mM NaCl, 1 mM DTT, 4% glycerol, room temperature, 30 min; GST-TFs on glutathione beads, 16-mer random dsDNA library, 0.1% formaldehyde crosslink after washing; high values mean tight binding
FEV = molecular target: T1, FEV (Homo sapiens, UniProt Q99581 1-238); conditions: protein: recombinant; tags: N-terminal GST; dsDNA, one strand shown
T1 sequence: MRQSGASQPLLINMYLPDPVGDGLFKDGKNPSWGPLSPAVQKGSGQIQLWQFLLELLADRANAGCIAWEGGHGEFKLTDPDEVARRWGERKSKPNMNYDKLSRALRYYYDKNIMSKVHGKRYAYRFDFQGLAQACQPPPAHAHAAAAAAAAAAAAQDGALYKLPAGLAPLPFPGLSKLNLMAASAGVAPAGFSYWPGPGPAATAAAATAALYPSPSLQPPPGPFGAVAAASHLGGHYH
Method in brief: (§1)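 Each value of binding signal is a hexamer's read frequency for a factor divided by the same hexamer's frequency in the tag-only sample. Barcoded, bead-captured GST fusions of human transcription factors made in yeast were pooled with that sample and incubated with 200 nmole of a random double-stranded 16-mer DNA library in Tris/NaCl/DTT/glycerol buffer at room temperature for 30 min. Washing, 0.1% formaldehyde crosslinking, proximity ligation, PCR and Illumina NextSeq500 sequencing followed.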

ETV5 = ETV5 (Homo sapiens, UniProt P41161 1-510); conditions: protein: recombinant; tags: N-terminal GST; dsDNA, one strand shown
Method in brief: as §1

HSF1 = HSF1 (Homo sapiens, UniProt Q00613 1-529); conditions: protein: recombinant; tags: N-terminal GST; chain copies: 3; dsDNA, one strand shown
Method in brief: as §1

SPIC = molecular target: T2, SPIC (Homo sapiens, UniProt Q8N5J4 1-248); conditions: protein: recombinant; tags: N-terminal GST; dsDNA, one strand shown
T2 sequence: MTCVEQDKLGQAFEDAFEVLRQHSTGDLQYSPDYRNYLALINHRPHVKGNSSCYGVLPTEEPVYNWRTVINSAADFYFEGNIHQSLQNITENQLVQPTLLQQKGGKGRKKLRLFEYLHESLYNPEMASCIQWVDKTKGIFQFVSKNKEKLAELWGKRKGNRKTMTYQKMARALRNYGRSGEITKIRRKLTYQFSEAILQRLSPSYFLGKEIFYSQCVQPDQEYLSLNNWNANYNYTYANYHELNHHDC
Method in brief: as §1

ELF4 = ELF4 (Homo sapiens, UniProt Q99607 1-663); conditions: protein: recombinant; tags: N-terminal GST; dsDNA, one strand shown
Method in brief: as §1

ELK4 = molecular target: T3, ELK4 (Homo sapiens, UniProt P28324-2 1-405); conditions: protein: recombinant; tags: N-terminal GST; dsDNA, one strand shown
T3 sequence: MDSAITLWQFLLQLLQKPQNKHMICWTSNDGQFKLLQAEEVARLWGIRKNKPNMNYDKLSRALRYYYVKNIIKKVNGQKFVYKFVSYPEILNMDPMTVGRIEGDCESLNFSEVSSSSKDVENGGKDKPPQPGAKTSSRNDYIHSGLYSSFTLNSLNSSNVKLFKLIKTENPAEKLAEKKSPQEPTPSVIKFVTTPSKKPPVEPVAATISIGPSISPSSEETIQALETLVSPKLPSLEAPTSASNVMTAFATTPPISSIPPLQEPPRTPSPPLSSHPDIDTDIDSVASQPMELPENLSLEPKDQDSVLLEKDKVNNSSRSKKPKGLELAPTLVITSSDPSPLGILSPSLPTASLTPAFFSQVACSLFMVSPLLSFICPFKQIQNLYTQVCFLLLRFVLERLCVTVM
Method in brief: as §1

ETV2 = molecular target: T4, ETV2 (Homo sapiens, UniProt O00321 1-342); conditions: protein: recombinant; tags: N-terminal GST; dsDNA, one strand shown
T4 sequence: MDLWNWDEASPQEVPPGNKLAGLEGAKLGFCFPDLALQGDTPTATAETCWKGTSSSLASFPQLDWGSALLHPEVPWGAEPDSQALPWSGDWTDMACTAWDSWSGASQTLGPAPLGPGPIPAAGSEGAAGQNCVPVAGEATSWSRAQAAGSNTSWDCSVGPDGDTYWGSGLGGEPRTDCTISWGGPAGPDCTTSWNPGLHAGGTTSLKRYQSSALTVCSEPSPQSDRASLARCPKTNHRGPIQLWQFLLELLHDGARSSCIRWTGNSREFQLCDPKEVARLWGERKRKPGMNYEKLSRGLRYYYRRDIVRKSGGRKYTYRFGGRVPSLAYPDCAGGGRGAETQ
Method in brief: as §1

ELF3 = molecular target: T5, ELF3 (Homo sapiens, UniProt P78545 1-371); conditions: protein: recombinant; tags: N-terminal GST; dsDNA, one strand shown
T5 sequence: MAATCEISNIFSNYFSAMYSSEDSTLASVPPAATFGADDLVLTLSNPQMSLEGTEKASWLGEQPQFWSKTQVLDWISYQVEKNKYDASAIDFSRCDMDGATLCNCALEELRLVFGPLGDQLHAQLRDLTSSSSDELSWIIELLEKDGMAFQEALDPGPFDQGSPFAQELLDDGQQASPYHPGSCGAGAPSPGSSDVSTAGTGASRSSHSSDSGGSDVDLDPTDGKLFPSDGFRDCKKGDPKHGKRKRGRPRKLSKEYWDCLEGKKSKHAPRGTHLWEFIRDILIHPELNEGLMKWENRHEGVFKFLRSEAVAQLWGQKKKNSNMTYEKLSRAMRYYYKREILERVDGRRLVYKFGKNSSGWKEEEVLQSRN
Method in brief: as §1

ETV1 = ETV1 (Homo sapiens, UniProt P50549 1-477); conditions: protein: recombinant; tags: N-terminal GST; dsDNA, one strand shown
Method in brief: as §1

ETV1, sequence (P50549 whole entry): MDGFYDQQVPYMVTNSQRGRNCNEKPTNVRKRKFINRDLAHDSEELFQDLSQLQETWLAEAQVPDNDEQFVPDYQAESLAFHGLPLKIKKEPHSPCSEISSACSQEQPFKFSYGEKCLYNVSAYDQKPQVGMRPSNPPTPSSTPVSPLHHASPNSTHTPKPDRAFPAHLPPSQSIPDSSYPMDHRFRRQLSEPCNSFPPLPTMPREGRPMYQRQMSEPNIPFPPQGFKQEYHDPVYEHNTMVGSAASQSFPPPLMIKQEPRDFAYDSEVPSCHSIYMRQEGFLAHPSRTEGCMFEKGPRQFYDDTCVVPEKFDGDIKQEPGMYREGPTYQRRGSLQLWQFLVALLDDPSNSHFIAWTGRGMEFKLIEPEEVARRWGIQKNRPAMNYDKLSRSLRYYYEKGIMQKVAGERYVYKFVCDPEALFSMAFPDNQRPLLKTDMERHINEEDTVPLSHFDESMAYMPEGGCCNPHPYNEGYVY
HSF1, sequence (Q00613 whole entry): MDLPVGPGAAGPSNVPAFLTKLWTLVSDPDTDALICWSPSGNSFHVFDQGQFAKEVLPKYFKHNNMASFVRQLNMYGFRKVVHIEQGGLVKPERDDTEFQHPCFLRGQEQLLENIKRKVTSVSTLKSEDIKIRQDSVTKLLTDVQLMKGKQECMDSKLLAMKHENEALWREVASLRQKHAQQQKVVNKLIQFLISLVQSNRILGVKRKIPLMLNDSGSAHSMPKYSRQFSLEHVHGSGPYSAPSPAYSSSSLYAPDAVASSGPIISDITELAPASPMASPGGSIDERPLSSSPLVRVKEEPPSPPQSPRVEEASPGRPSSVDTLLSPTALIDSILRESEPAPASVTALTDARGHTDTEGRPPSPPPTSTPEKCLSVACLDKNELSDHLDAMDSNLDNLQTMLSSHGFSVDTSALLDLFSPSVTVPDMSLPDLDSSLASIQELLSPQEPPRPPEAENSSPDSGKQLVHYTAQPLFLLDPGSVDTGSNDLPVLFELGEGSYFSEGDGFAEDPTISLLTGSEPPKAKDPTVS
ETV5, sequence (P41161 whole entry): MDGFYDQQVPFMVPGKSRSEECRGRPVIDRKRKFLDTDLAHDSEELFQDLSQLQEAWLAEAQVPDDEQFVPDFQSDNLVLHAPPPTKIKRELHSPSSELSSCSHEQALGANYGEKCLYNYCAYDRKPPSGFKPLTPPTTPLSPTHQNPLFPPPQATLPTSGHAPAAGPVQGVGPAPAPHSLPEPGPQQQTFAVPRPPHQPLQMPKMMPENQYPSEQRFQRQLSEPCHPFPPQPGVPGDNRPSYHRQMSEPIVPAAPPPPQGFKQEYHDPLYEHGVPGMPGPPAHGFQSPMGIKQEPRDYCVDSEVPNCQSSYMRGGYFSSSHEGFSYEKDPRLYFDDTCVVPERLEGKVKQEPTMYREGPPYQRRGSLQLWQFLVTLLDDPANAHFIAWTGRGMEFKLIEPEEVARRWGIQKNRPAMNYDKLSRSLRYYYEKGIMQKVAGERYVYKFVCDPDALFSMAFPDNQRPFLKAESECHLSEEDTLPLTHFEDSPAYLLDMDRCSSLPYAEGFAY
ELF4, sequence (Q99607 whole entry): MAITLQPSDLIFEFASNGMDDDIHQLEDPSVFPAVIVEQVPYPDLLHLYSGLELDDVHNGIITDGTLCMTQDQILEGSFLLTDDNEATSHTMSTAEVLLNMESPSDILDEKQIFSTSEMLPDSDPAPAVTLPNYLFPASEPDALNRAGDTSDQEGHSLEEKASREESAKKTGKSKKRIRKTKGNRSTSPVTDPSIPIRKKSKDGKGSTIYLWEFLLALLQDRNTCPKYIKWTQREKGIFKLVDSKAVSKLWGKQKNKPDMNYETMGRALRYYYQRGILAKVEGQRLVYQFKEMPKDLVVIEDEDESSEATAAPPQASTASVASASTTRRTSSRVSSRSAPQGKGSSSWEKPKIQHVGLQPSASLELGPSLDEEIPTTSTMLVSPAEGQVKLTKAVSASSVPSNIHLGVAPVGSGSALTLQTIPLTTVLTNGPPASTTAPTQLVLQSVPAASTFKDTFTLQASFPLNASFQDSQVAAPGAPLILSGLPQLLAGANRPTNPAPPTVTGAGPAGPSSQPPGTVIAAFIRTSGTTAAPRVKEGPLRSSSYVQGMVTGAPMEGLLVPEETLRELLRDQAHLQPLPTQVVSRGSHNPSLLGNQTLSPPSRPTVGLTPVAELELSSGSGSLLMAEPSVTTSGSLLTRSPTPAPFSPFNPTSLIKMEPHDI

Which results are given for CGACCA?
binding signal (FEV): 1.3 fold enrichment (6-mer frequency, TF over GST control); binding signal (ETV5): 1.17 fold enrichment (6-mer frequency, TF over GST control); binding signal (HSF1): 1.14 fold enrichment (6-mer frequency, TF over GST control); binding signal (SPIC): 1.12 fold enrichment (6-mer frequency, TF over GST control); binding signal (ELF4): 1.39 fold enrichment (6-mer frequency, TF over GST control); binding signal (ELK4): 1.31 fold enrichment (6-mer frequency, TF over GST control); binding signal (ETV2): 1.35 fold enrichment (6-mer frequency, TF over GST control); binding signal (ELF3): 1.32 fold enrichment (6-mer frequency, TF over GST control); binding signal (ETV1): 1.23 fold enrichment (6-mer frequency, TF over GST control)
